Test results from PubChem BioAssay (NCI).
Compounds without any hit were thinned out: in the full panel of roughly 83,000, 20% have a hit.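 Cell lines were cultured in 96-well plates, exposed to a single compound concentration, and assessed for percent growth 48 hours later.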 Values without a mark were called inactive. Active and inactive are the calls of the source. Rule for the calls: active = growth percent below 10; inactive = the rest.

How the values were obtained:
Assay in all cases: NCI-60 one-dose screen, 48 h (100 = growth as untreated, 0 = no growth, -100 = all killed)
K-562 leukemia = conditions: 10 µM unless noted
MALME-3M melanoma = conditions: 10 µM unless noted
MDA-MB-231 breast = conditions: 10 µM unless noted
RXF 393 renal = conditions: 10 µM unless noted
SF-268 CNS = conditions: 10 µM unless noted
SF-295 CNS = conditions: 10 µM unless noted
SF-539 CNS = conditions: 10 µM unless noted
UACC-257 melanoma = conditions: 10 µM unless noted
M14 melanoma = conditions: 10 µM unless noted
HCT-15 colon = conditions: 10 µM unless noted
HT29 colon = conditions: 10 µM unless noted
SNB-75 CNS = conditions: 10 µM unless noted
SNB-19 CNS = conditions: 10 µM unless noted
U251 CNS = conditions: 10 µM unless noted
PC-3 prostate = conditions: 10 µM unless noted
SK-MEL-5 melanoma = conditions: 10 µM unless noted
UACC-62 melanoma = conditions: 10 µM unless noted
LOX IMVI melanoma = conditions: 10 µM unless noted
SK-MEL-28 melanoma = conditions: 10 µM
SK-MEL-2 melanoma = conditions: 10 µM unless noted

| SMILES | growth (K-562 leukemia) | growth (MALME-3M melanoma) | growth (MDA-MB-231 breast) | growth (RXF 393 renal) | growth (SF-268 CNS) [%] | growth (SF-295 CNS) | growth (SF-539 CNS) | growth (UACC-257 melanoma) | growth (M14 melanoma) | growth (HCT-15 colon) | growth (HT29 colon) | growth (SNB-75 CNS) | growth (SNB-19 CNS) [%] | growth (U251 CNS) [%] | growth (PC-3 prostate) | growth (SK-MEL-5 melanoma) | growth (UACC-62 melanoma) | growth (LOX IMVI melanoma) | growth (SK-MEL-28 melanoma) | growth (SK-MEL-2 melanoma) [%] |
| --- | --- | --- | --- | --- | --- | --- | --- | --- | --- | --- | --- | --- | --- | --- | --- | --- | --- | --- | --- | --- |
| CCOC(=O)c1c2c(c(C)n1Cc1ccc(OC)cc1)-c1oncc1CC2 | 92% | 125% | 115% | 88.1% | 81.5 | 91.3% | 79.5% | 106% | 121% | 91.3% | 89.1% | 72.9% | 81.8 | 86.3 | 99.6% | 98.1% | 110% | 76.6% | 138% | 120 |
| CCOc1cc(Cl)c(C(C)NC(=O)c2cccc(OC)c2)cc1OCC (stereo not given) | -25.7% (active) | -70.4% (active) | -7.72% (active) | -95.8% (active) | 11.3 | 111% | 7.13% (active) | -70.3% (active) | -46.4% (active) | 3.34% (active) | -39.4% (active) | 7.33% (active) | 84.2 | 22.5 | 6.15% (active) | -96.8% (active) | -76% (active) | -68.9% (active) | -44.6% (active) | 34.9 |
| COc1ccc2c(c1)C=C1CSCC3=Cc4cc(OC)ccc4OC13O2 | 11% | 45.2% | 16.4% | 5% (active) | 41.1 | 2.44% (active) | -25.4% (active) | 74.7% | 17.2% | 18.2% | 6.74% (active) | 23.9% | 28.9 | 18.7 | 19.3% | 14% | 14.2% | 24.1% | 60% | 52.6 |
| c1ccc(CNc2nc(Nc3ccccc3)nc3ccccc23)cc1 | 33.6% | -7.75% (active) | 66.8% | 2.83% (active) | 50.7 | -61.1% (active) | 40.2% | 14.4% | 55% | 72.6% | 54.5% | -6.23% (active) | 47.3 | 29.6 | 19.5% | 54.8% | 27.1% | 59.6% | -35.1% (active) | 21.8 |
| CC(=O)c1ccc(NC(=O)Nc2ccc(S(=O)(=O)Nc3ccc(Cl)nn3)cc2)cc1 | 103% | 100% | 96.7% | 117% | 99.2 | 103% | 97.6% | 99.4% | 111% | 107% | 111% | 86.4% | 95.8 | 103 | 104% | 100% | 92% | 99% | 107% | 108 |
| Nc1nc2c(ncn2[C@@H]2O[C@H](CS)[C@@H](O)[C@H]2O)c(=O)[nH]1 | 97.2% | 97.5% | 99.3% | 111% | 99.7 | 98.2% | 102% | 94.7% | 102% | 101% | 99.9% | 92.6% | 95.3 | 99.3 | 101% | 97% | 93.6% | 96.9% | 98.6% | 120 |
| C=C(C)CCC(C)N1CCC(N2CCC(C(=O)NCCc3ccccc3)CC2)CC1 (stereo not given) | 17% | 57.3% | 69.7% | 47.5% | 57.8 | 79.5% | 69% | 72.6% | 58% | 39.2% | 39.3% | 105% | 102 | 77.4 | 59.7% | 10.9% | 68.9% | 63.1% | 90% | 99.3 |
| COc1ccc(C(=O)C2CC2c2ccc(Cl)cc2)cc1 (stereo not given) | 76.1% | 94.8% | 86.4% | 95.5% | 78.8 | 141% | 98.6% | 94.2% | 92% | 97.9% | 104% | 75.6% | 117 | 82.4 | 72.5% | 96.7% | 84.9% | 91.1% | 107% | 89 |
